Results: PubChem BioAssay (NCI)
Compounds without any hit were thinned out: in the full panel of roughly 83,000, 20% have a hit.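 Assay: single dose, 48 h. Readout: percent growth (0 = no net growth; negative = cell death). Active: <10.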 Active and inactive are the calls of the source.

Legend:
Assay in all cases: NCI-60 one-dose screen, 48 h (100 = growth as untreated, 0 = no growth, -100 = all killed)
[1] = test system: NCI-H23 lung; details: 10 µM unless noted
[2] = test system: NCI-H226 lung; details: 10 µM unless noted
[3] = test system: NCI-H322M lung; details: 10 µM unless noted
[4] = test system: NCI-H460 lung; details: 10 µM unless noted
[5] = test system: HOP-92 NSCLC; details: 10 µM
[6] = test system: NCI-H522 lung; details: 10 µM
[7] = test system: A549/ATCC NSCLC; details: 10 µM unless noted
[8] = test system: 786-0 renal; details: 10 µM unless noted
[9] = test system: COLO 205 colon; details: 10 µM unless noted
[10] = test system: DU-145 prostate; details: 10 µM unless noted
[11] = test system: K-562 leukemia; details: 10 µM unless noted
[12] = test system: MALME-3M melanoma; details: 10 µM unless noted
[13] = test system: MDA-MB-231 breast; details: 10 µM unless noted
[14] = test system: RXF 393 renal; details: 10 µM unless noted
[15] = test system: SF-268 CNS; details: 10 µM unless noted
[16] = test system: SF-295 CNS; details: 10 µM unless noted
[17] = test system: SF-539 CNS; details: 10 µM unless noted
[18] = test system: UACC-257 melanoma; details: 10 µM unless noted
[19] = test system: M14 melanoma; details: 10 µM unless noted

Measured: growth

O=C(/C=C/c1cccc(O)c1)c1cccc(-n2cc(-c3ccc(Cl)cc3)[nH]c2=O)c1
inactive: [7] 28.3% | [9] 42.1% | [18] 22.1%
active: [1] -19.5% | [2] -48.7% | [3] -0.035% | [4] -4.62% | [5] -35.6% | [6] -48.6% | [8] -74.7% | [10] -69.8% | [11] -18.4% | [12] -36% | [13] -17.3% | [14] -61.1% | [15] -68.3% | [16] 4.32% | [17] -89.7% | [19] -13%

Oc1ccc(CN(Cc2ccc(C(F)(F)F)cc2)Cc2ccc(O)c3ncccc23)c2cccnc12
active: [4] 1.74% | [5] -3.41% | [6] 3.25% | [7] 1.19% | [11] 8.17% | [16] 6.95% | [18] -27.7% | [19] 3.46%
inactive: [1] 17.4% | [2] 18.3% | [3] 31.5% | [8] 11.4% | [9] 19.6% | [10] 24.1% | [12] 23.7% | [13] 48.4% | [14] 11.2% | [15] 25.6% | [17] 15.2%

CC(=O)/C(=C/c1ccc(-c2ccccc2)cc1)C(=O)c1ccccc1
inactive: [1] 91.6% | [2] 83.1% | [3] 100% | [4] 99.8% | [5] 89.9% | [6] 61.7% | [7] 76.4% | [8] 92% | [9] 93.6% | [10] 87.1% | [11] 64.2% | [12] 89.3% | [13] 92.5% | [14] 90.6% | [15] 85.9% | [16] 92.3% | [17] 85.1% | [18] 80.2% | [19] 79.8%

CCCC(C)c1cc(Cc2cc(Cl)cc(Cl)c2O)c(O)c(Cc2cc(Cl)cc(Cl)c2O)c1 (stereo not given)
inactive: [7] 15% | [9] 23.9% | [10] 26.8% | [15] 16.3%
active: [1] -6.96% | [2] -4.21% | [3] 9.16% | [4] 3.71% | [5] -19.2% | [6] 4.06% | [8] 6.89% | [11] 7.77% | [12] -22.2% | [13] -13.4% | [14] -10% | [16] -38.6% | [17] -3.24% | [18] -3.64% | [19] 7.97%

COc1cc(-c2nc3c(c(C)nc4c3nnn4-c3ccccc3)c(=O)o2)cc(OC)c1OC
inactive: [1] 115% | [2] 104% | [3] 104% | [4] 115% | [5] 103% | [6] 103% | [7] 112% | [8] 104% | [9] 113% | [10] 111% | [11] 106% | [12] 104% | [13] 106% | [14] 108% | [15] 98.3% | [16] 104% | [17] 102% | [18] 119% | [19] 98.6%

CC(=O)Nc1ccc(C(=O)/C=C/c2ccc(N(C)C)cc2)cc1
inactive: [1] 93.9% | [2] 96.9% | [3] 106% | [4] 97.6% | [5] 101% | [6] 76.6% | [7] 93.9% | [8] 96.7% | [9] 106% | [10] 98.2% | [11] 98.2% | [12] 88.9% | [13] 104% | [14] 99.1% | [15] 93.7% | [16] 99% | [17] 106% | [18] 95.5% | [19] 99.4%

C#CCCCCCCC[C@@H]1OC(=O)[C@H]([C@@H](C)CC)NC(=O)[C@@H]([C@@H](C)CC)NC(=O)CC(=O)[C@@H]1C
inactive: [1] 99.2% | [2] 86.1% | [3] 96.9% | [4] 102% | [5] 77.3% | [6] 90.7% | [7] 107% | [8] 109% | [9] 119% | [10] 106% | [11] 92.5% | [12] 94.7% | [13] 85.7% | [14] 101% | [15] 94.8% | [16] 98.6% | [17] 96.2% | [18] 121% | [19] 93.3%

COc1cc2c(cc1OC)C(Cc1cc(OC)c(OC)cc1[N+](=O)[O-])=NCC2
inactive: [1] 67.5% | [2] 88.7% | [3] 94.9% | [4] 64.8% | [5] 48.5% | [6] 82.6% | [7] 90% | [8] 87.6% | [9] 94.9% | [10] 101% | [11] 69% | [12] 101% | [13] 82.6% | [14] 90.8% | [15] 90% | [16] 42.9% | [17] 80.6% | [18] 102% | [19] 60.1%

CCOc1ccc(/C=N/NC(=O)c2cccc3ccccc23)cc1OCC
inactive: [1] 92.3% | [2] 96.7% | [3] 119% | [4] 101% | [5] 68.5% | [6] 87.4% | [7] 96.6% | [8] 102% | [9] 110% | [10] 106% | [11] 80.7% | [12] 114% | [13] 96% | [14] 109% | [15] 108% | [16] 89.1% | [17] 105% | [18] 109% | [19] 123%

Cc1ccc(S(=O)(=O)N/N=C2\CC3CCC2C3)cc1 (stereo not given)
inactive: [1] 117% | [2] 96.8% | [3] 99.3% | [4] 107% | [5] 87.2% | [6] 96.7% | [7] 105% | [8] 100% | [9] 113% | [10] 114% | [11] 103% | [12] 102% | [13] 111% | [14] 112% | [15] 113% | [16] 86.6% | [17] 97.6% | [18] 114% | [19] 104%

CC1Cc2cc(F)ccc2-n2cccc21 (stereo not given)
inactive: [1] 98.5% | [2] 154% | [3] 100% | [4] 98.7% | [5] 73.8% | [6] 101% | [7] 104% | [8] 111% | [9] 94.6% | [10] 106% | [11] 108% | [12] 101% | [13] 94% | [14] 136% | [15] 110% | [16] 104% | [17] 101% | [18] 101% | [19] 111%

COC(=O)c1ccc2[nH]c(O)c(C(=Nc3ccc(N(C)C(=O)CN4CCN(C)CC4)cc3)c3ccc4c(c3)OCO4)c2c1
inactive: [2] 23.3% | [3] 21% | [5] 36.9% | [8] 14.4% | [13] 12.5% | [15] 11.5% | [16] 27.5% | [18] 31.5% | [19] 10.5%
active: [1] 5.66% | [4] 8.35% | [6] 2.17% | [7] 5.98% | [9] -54.4% | [10] 7.84% | [11] 4.82% | [12] -5.19% | [14] -56.9% | [17] -19%

O=C(CN1C(=O)NC(c2ccccc2)(c2ccccc2)C1=O)c1ccc(N2CCCC2)cc1
inactive: [1] 72.2% | [2] 90.7% | [3] 97.4% | [4] 103% | [5] 73.8% | [6] 64.5% | [7] 77.2% | [8] 99.6% | [9] 103% | [10] 107% | [11] 29.5% | [12] 72.1% | [13] 113% | [14] 81% | [15] 97.8% | [16] 72.1% | [17] 100% | [18] 85.8% | [19] 52.9%

Cc1ccc(C(C)C)c(OCc2ccc(C(=O)N/N=C/c3cccc(O)c3O)cc2)c1
inactive: [1] 25.9% | [2] 68.1% | [3] 43.1% | [4] 12.5% | [5] 37.9% | [6] 47.4% | [7] 52.9% | [8] 16% | [9] 16.3% | [10] 33.6% | [12] 29.6% | [13] 41.1% | [14] 48.3% | [15] 25.6% | [16] 36.1% | [17] 26% | [18] 58.8% | [19] 18.1%
active: [11] 4.92%

COc1ccc(-c2nc(Nc3nc4ccccc4[nH]3)nc(N)c2C#N)cc1
inactive: [1] 100% | [2] 85.4% | [3] 111% | [4] 109% | [5] 88.6% | [6] 92.5% | [7] 106% | [8] 102% | [9] 81.4% | [10] 108% | [11] 97.2% | [12] 106% | [13] 91.9% | [14] 134% | [15] 99% | [16] 114% | [17] 97.2% | [18] 108% | [19] 99.5%
